# Test results taken from article PMC7862700, “An all-to-all approach to the identification of sequence-specific readers for epigenetic DNA modifications on cytosine”.
# Columns and labels:
# Experiment in all cases: DAPPL (digital affinity profiling via proximity ligation, sequencing); 10 mM Tris-HCl pH 7.5, 50 mM NaCl, 1 mM DTT, 4% glycerol, room temperature, 30 min; GST-TFs on glutathione beads, 16-mer random dsDNA library, 0.1% formaldehyde crosslink after washing; high values mean tight binding
# FLI1 = target: T1, FLI1 (Homo sapiens, UniProt Q01543 1-452); settings: protein: recombinant; tags: N-terminal GST; dsDNA, one strand shown
# T1 sequence: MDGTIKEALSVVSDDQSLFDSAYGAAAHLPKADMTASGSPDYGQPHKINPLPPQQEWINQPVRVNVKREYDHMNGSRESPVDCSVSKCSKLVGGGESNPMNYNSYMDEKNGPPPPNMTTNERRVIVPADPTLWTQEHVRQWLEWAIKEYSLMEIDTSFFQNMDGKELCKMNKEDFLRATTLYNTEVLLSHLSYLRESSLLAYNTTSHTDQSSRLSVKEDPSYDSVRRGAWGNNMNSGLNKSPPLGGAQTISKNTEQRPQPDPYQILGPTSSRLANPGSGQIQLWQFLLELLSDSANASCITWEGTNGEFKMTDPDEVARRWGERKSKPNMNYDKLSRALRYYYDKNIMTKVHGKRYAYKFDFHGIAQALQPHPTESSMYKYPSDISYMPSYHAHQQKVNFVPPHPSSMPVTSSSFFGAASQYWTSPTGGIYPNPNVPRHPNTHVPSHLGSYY
# Outline: (§1)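 After expression in yeast as GST fusions, human transcription factors were bound to glutathione beads, DNA-barcoded and mixed with a tag-only sample. The pools were incubated with 200 nmole of a 16-mer random double-stranded DNA library in Tris/NaCl/DTT/glycerol buffer (30 min, room temperature), washed and crosslinked with 0.1% formaldehyde. Proximity ligation with BsaI/T4 ligase ran for 1 h at 37 °C, before PCR amplification and sequencing on an Illumina NextSeq500. Binding signal is a hexamer's read frequency for a factor divided by its frequency for the tag-only sample.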
# ELK1 = target: T2, ELK1 (Homo sapiens, UniProt P19419 1-428); settings: protein: recombinant; tags: N-terminal GST; dsDNA, one strand shown
# T2 sequence: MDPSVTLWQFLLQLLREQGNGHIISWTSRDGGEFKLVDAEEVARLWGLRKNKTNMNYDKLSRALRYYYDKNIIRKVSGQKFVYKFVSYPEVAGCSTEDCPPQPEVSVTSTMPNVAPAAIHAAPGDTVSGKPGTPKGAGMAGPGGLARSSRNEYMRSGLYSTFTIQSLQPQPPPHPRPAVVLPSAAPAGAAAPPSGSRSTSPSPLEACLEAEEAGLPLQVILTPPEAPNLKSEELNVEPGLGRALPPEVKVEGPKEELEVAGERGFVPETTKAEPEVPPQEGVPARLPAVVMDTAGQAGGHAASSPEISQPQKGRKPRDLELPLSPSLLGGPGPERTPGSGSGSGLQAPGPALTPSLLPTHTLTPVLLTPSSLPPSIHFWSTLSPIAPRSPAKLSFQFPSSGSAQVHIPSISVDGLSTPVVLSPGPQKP
# Outline: as §1
# GABPA = target: T3, GABPA (Homo sapiens, UniProt Q06546 1-454); settings: protein: recombinant; tags: N-terminal GST; dsDNA, one strand shown
# T3 sequence: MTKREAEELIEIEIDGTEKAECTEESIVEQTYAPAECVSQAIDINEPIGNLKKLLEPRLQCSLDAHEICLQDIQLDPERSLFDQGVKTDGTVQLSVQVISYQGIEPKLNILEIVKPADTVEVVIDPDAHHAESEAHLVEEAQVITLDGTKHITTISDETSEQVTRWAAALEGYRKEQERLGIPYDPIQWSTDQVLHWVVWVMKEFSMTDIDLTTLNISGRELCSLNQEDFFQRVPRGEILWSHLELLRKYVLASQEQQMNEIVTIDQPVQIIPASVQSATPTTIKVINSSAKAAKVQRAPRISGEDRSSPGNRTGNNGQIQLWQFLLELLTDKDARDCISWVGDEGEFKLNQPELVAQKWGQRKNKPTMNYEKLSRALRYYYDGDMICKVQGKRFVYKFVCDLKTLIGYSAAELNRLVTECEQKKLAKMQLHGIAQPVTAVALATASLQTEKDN
# Outline: as §1
# ERG = target: T4, ERG (Homo sapiens, UniProt P11308 1-479); settings: protein: recombinant; tags: N-terminal GST; dsDNA, one strand shown
# T4 sequence: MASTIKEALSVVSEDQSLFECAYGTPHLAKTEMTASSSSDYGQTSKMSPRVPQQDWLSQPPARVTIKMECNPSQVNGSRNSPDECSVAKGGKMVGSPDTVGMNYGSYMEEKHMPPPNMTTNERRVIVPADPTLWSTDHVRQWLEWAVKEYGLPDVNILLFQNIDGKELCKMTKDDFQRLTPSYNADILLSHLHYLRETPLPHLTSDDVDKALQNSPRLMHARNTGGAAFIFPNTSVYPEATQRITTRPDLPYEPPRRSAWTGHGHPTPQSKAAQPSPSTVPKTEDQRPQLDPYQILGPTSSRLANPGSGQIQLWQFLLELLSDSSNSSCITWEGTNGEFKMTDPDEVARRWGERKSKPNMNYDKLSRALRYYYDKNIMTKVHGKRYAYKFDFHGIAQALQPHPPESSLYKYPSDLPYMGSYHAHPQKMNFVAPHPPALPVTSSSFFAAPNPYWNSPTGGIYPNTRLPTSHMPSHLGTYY
# Outline: as §1
# ELF1 = ELF1 (Homo sapiens, UniProt P32519 1-619); settings: protein: recombinant; tags: N-terminal GST; dsDNA, one strand shown
# ELF1, sequence (P32519 whole entry): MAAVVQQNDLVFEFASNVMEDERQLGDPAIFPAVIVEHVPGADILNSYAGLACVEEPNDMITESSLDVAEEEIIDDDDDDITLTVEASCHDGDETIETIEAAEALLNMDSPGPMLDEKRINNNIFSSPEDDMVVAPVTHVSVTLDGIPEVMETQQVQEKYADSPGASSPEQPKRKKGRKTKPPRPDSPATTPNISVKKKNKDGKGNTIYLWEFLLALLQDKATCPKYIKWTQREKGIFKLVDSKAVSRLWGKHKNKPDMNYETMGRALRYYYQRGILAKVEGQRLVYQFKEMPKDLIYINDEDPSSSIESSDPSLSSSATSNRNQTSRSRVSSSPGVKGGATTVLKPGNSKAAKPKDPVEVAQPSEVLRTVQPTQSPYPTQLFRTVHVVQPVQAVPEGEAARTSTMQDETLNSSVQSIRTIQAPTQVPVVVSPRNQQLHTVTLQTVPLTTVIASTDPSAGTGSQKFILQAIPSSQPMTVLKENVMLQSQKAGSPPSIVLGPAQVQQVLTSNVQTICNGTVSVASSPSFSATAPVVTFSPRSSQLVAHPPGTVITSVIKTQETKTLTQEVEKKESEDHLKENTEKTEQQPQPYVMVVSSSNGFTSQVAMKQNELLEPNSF
# Outline: as §1
# EHF = target: T5, EHF (Homo sapiens, UniProt Q9NZC4 1-300); settings: protein: recombinant; tags: N-terminal GST; dsDNA, one strand shown
# T5 sequence: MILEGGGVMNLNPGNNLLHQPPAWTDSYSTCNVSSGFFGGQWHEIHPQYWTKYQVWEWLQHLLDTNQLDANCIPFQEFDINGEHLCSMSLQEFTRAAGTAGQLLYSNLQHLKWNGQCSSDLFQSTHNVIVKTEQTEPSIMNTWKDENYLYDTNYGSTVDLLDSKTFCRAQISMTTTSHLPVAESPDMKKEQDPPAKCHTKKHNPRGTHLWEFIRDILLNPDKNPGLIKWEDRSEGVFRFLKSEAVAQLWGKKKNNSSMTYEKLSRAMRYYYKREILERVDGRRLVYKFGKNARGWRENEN
# Outline: as §1
# SPI1 = SPI1 (Homo sapiens, UniProt P17947 1-270); settings: protein: recombinant; tags: N-terminal GST; dsDNA, one strand shown
# Outline: as §1
# SPIB = SPIB (Homo sapiens, UniProt Q01892 1-262); settings: protein: recombinant; tags: N-terminal GST; dsDNA, one strand shown
# SPIB, sequence (Q01892 whole entry): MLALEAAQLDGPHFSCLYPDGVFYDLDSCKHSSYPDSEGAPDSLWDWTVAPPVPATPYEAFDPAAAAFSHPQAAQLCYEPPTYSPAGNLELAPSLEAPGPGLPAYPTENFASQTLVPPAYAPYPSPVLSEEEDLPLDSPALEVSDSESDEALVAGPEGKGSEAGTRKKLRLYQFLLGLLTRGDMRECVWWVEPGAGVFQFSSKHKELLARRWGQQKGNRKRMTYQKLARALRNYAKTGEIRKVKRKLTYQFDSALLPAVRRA
# Outline: as §1
# ELK3 = target: T6, ELK3 (Homo sapiens, UniProt P41970 1-407); settings: protein: recombinant; tags: N-terminal GST; dsDNA, one strand shown
# T6 sequence: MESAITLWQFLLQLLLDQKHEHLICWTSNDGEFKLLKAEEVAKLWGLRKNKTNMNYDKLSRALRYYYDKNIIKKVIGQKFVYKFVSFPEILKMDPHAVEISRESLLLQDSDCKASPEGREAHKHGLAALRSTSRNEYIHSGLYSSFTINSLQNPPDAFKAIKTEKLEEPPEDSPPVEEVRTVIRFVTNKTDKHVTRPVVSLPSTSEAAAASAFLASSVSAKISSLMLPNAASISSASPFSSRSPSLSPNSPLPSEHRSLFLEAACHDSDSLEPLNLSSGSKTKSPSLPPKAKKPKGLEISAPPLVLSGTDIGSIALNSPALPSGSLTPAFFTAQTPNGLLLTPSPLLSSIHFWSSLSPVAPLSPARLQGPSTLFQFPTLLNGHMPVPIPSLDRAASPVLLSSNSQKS
# Outline: as §1
# FEV = target: T7, FEV (Homo sapiens, UniProt Q99581 1-238); settings: protein: recombinant; tags: N-terminal GST; dsDNA, one strand shown
# T7 sequence: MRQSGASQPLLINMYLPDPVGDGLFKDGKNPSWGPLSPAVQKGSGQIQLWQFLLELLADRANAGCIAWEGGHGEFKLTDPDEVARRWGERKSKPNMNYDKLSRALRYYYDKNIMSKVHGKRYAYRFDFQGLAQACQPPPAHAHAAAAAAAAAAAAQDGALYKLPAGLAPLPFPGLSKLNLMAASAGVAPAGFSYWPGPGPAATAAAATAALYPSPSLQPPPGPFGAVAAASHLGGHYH
# Outline: as §1
# ETV5 = ETV5 (Homo sapiens, UniProt P41161 1-510); settings: protein: recombinant; tags: N-terminal GST; dsDNA, one strand shown
# ETV5, sequence (P41161 whole entry): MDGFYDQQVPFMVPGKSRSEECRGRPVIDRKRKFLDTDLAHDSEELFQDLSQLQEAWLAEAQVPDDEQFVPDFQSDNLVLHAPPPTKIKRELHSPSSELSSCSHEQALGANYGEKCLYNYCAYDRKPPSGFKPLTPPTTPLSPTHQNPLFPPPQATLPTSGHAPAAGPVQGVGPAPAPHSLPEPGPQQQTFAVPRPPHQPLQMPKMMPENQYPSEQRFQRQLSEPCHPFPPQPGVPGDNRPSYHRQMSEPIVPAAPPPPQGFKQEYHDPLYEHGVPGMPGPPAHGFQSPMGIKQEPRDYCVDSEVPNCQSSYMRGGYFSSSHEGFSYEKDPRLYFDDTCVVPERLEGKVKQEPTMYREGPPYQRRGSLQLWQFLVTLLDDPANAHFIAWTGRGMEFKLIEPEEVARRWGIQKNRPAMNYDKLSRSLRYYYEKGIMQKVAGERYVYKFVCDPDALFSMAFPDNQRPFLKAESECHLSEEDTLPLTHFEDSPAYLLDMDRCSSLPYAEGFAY
# Outline: as §1
# HSF1 = HSF1 (Homo sapiens, UniProt Q00613 1-529); settings: protein: recombinant; tags: N-terminal GST; chain copies: 3; dsDNA, one strand shown
# HSF1, sequence (Q00613 whole entry): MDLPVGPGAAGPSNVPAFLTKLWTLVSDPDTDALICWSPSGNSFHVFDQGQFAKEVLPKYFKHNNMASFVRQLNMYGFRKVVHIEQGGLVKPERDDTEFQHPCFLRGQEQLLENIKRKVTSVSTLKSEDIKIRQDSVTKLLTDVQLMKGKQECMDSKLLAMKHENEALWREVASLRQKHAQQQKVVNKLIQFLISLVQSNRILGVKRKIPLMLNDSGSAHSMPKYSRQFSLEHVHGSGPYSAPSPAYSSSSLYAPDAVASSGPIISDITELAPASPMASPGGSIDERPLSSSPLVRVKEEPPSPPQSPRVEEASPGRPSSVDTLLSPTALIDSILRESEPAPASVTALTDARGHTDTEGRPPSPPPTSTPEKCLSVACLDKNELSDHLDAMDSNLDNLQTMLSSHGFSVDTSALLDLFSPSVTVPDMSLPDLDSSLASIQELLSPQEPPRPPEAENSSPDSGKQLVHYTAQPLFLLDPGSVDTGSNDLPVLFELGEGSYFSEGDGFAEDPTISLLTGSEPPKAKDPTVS
# Outline: as §1
# SPIC = target: T8, SPIC (Homo sapiens, UniProt Q8N5J4 1-248); settings: protein: recombinant; tags: N-terminal GST; dsDNA, one strand shown
# T8 sequence: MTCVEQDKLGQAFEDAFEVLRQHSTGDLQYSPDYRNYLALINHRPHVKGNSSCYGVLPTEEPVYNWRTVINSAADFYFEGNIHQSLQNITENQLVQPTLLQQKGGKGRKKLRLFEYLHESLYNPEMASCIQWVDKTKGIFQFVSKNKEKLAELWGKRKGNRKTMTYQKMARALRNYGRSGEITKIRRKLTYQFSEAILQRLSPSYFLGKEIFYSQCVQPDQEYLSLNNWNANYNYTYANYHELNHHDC
# Outline: as §1
# ELF4 = ELF4 (Homo sapiens, UniProt Q99607 1-663); settings: protein: recombinant; tags: N-terminal GST; dsDNA, one strand shown
# ELF4, sequence (Q99607 whole entry): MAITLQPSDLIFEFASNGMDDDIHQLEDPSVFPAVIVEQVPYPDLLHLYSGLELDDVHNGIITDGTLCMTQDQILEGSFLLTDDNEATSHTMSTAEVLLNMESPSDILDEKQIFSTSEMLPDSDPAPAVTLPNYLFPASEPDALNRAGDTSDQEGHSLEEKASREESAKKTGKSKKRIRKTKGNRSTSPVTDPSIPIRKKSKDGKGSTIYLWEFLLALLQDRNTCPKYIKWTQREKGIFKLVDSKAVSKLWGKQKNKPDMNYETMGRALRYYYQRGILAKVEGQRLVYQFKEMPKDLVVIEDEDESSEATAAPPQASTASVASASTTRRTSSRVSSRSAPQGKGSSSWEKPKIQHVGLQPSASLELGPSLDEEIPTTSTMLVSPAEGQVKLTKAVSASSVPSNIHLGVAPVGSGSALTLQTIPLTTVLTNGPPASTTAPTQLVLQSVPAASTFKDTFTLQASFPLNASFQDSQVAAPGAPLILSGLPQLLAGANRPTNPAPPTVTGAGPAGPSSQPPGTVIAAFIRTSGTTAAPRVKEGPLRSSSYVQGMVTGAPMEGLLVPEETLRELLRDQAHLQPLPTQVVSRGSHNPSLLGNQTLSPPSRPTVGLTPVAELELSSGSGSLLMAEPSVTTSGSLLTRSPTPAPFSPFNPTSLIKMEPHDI
# Outline: as §1
# ELK4 = target: T9, ELK4 (Homo sapiens, UniProt P28324-2 1-405); settings: protein: recombinant; tags: N-terminal GST; dsDNA, one strand shown
# T9 sequence: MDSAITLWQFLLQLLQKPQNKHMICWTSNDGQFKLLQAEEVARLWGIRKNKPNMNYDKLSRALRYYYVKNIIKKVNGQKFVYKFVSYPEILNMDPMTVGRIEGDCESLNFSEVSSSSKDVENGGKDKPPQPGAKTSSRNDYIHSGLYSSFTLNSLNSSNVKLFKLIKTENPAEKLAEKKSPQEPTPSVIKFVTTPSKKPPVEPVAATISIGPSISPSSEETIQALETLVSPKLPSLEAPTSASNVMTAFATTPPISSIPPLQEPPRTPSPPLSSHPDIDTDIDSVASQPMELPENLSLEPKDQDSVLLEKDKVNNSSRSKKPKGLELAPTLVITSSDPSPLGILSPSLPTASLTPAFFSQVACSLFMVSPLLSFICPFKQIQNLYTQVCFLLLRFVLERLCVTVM
# Outline: as §1
# ETV2 = target: T10, ETV2 (Homo sapiens, UniProt O00321 1-342); settings: protein: recombinant; tags: N-terminal GST; dsDNA, one strand shown
# T10 sequence: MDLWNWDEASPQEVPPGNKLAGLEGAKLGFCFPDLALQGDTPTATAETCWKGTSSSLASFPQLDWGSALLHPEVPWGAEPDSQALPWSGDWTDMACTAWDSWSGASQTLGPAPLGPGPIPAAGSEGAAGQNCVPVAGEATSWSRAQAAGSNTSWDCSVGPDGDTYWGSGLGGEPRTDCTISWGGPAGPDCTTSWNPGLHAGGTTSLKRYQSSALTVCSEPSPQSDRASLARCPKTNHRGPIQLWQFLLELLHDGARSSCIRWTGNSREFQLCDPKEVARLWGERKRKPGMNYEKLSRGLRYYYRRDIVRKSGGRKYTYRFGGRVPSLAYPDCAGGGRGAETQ
# Outline: as §1
# ELF3 = target: T11, ELF3 (Homo sapiens, UniProt P78545 1-371); settings: protein: recombinant; tags: N-terminal GST; dsDNA, one strand shown
# T11 sequence: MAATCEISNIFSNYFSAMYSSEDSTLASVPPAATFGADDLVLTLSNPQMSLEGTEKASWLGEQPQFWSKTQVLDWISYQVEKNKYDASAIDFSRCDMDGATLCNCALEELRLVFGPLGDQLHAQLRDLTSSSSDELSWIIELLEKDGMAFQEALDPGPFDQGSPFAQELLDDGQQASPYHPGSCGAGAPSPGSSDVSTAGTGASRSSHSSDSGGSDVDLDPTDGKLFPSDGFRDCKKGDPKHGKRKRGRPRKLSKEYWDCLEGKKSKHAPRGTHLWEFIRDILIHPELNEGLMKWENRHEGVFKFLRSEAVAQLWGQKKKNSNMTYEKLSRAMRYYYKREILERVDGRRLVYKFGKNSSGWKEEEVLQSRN
# Outline: as §1
# ETV1 = ETV1 (Homo sapiens, UniProt P50549 1-477); settings: protein: recombinant; tags: N-terminal GST; dsDNA, one strand shown
# ETV1, sequence (P50549 whole entry): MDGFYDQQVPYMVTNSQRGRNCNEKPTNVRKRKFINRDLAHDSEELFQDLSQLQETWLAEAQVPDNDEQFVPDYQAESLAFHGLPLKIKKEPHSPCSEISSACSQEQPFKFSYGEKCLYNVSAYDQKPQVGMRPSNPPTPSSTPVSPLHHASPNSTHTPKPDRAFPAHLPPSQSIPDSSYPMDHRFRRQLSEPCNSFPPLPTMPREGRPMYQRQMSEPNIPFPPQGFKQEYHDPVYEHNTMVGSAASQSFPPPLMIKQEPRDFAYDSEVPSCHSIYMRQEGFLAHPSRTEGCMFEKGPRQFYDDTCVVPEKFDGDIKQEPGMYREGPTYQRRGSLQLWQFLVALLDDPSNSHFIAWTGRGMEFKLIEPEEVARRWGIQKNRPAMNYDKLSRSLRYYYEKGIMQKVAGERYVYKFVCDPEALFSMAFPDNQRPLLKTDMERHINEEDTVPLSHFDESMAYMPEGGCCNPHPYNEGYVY
# Outline: as §1
sequence,measurement,setting,value
GAAACT,binding signal,FLI1,"1.22 fold enrichment (6-mer frequency, TF over GST control)"
same,binding signal,ELK1,"1.21 fold enrichment (6-mer frequency, TF over GST control)"
same,binding signal,GABPA,"1.14 fold enrichment (6-mer frequency, TF over GST control)"
same,binding signal,ERG,"1.11 fold enrichment (6-mer frequency, TF over GST control)"
same,binding signal,ELF1,"1.18 fold enrichment (6-mer frequency, TF over GST control)"
same,binding signal,EHF,"1.19 fold enrichment (6-mer frequency, TF over GST control)"
same,binding signal,SPI1,"1.2 fold enrichment (6-mer frequency, TF over GST control)"
same,binding signal,SPIB,"1.14 fold enrichment (6-mer frequency, TF over GST control)"
same,binding signal,ELK3,"1.22 fold enrichment (6-mer frequency, TF over GST control)"
same,binding signal,FEV,"1.29 fold enrichment (6-mer frequency, TF over GST control)"
same,binding signal,ETV5,"1.28 fold enrichment (6-mer frequency, TF over GST control)"
same,binding signal,HSF1,"1.32 fold enrichment (6-mer frequency, TF over GST control)"
same,binding signal,SPIC,"1.25 fold enrichment (6-mer frequency, TF over GST control)"
same,binding signal,ELF4,"1.24 fold enrichment (6-mer frequency, TF over GST control)"
same,binding signal,ELK4,"1.14 fold enrichment (6-mer frequency, TF over GST control)"
same,binding signal,ETV2,"1.12 fold enrichment (6-mer frequency, TF over GST control)"
same,binding signal,ELF3,"1.19 fold enrichment (6-mer frequency, TF over GST control)"
same,binding signal,ETV1,"1.27 fold enrichment (6-mer frequency, TF over GST control)"
